# Bioassay records (PubChem)
# D1 antag – Antagonist of Human D 1 Dopamine Receptor: qHTS; activity change, negative = inhibition, % at 10 µM; HEK293 TREx D1 cells, calcium flux, dopamine EC80; active compounds read low; 3.2% of 360,000 active; AID 504652, 2011; in the data active means activity change below about -30%; further: on the % scale 0 is the no-effect control and ±100 the full control effect
#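 Tetracycline-induced HEK293 Trex D1 cells, force-coupled to calcium, dye-loaded; compounds added and read 180 s, then EC80 dopamine added and calcium flux tracked kinetically another 180 s.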
# TRHR enhancer – qHTS for Small Molecule Agonists and Allosteric Enhancers of Human TRH Receptor: Primary Screen for Enhancers. 0.66% of 360,000 active. Thyrotropin-releasing hormone receptor (Homo sapiens), P34981. TRHR cells, fluo-8 calcium fluorescence, EC20 TRH enhancement. AID 493056, 2011. enhancement, % at 2 µM; in the data active means enhancement above about 30%; further: 0% is about no effect
# Target sequence (P34981 whole entry, looked up): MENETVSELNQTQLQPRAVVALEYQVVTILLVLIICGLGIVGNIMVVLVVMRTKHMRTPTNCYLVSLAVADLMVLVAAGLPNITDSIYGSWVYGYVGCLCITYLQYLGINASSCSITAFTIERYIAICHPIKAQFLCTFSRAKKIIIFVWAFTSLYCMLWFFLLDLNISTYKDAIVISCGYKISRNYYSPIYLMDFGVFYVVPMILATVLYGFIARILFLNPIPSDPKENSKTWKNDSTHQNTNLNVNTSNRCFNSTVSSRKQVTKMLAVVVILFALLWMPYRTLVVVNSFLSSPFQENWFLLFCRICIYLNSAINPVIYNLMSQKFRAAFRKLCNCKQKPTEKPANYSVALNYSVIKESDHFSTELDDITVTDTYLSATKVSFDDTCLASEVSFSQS
#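 TRHR-expressing cells loaded with fluo-8 calcium dye were read kinetically (ex 480/em 530) during compound addition, then stimulated with an EC20 of TRH (10 nM final). Enhancement of the Gq-mediated intracellular calcium response was scored.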
# D1 ag – Allosteric Agonists of the Human D1 Dopamine Receptor: qHTS. AID 504660, 2011. 1% of 360,000 active. activation, % at 2 µM. HEK293 T-REx D1 cells, calcium flux, agonist mode; further: 0% is about no effect
#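 Agonism was scored from calcium flux recorded over 180 s (1 read/s) after pintool compound addition, following a 10-cycle baseline. Cells were inducible force-coupled HEK293 TREx D1, plated overnight at 30 C and loaded with no-wash calcium dye.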
# D1 PAM – Potentiators of Human D1 Dopamine Receptor: qHTS. D(1A) dopamine receptor (Homo sapiens), P21728. HEK293 TREx D1 cells, calcium flux, dopamine EC20 potentiation. 0.036% of 360,000 active. AID 504651, 2011. potentiation, % at 10 µM; in the data active means potentiation above about 30%; further: 0% is about no effect
# TRHR ag – qHTS for Small Molecule Agonists and Allosteric Enhancers of Human TRH Receptor: Primary Screen for Agonists; TRHR cells, calcium flux fluo-8, FDSS agonist mode; 0.18% of 360,000 active; activation, % at 2 µM; AID 493084, 2011; Thyrotropin-releasing hormone receptor (Homo sapiens), P34981; further: 0% is about no effect
#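 In this calcium-flux screen, cells bearing human TRHR are dye-loaded with fluo-8, baselined for 10 cycles, then exposed to library compounds; positive kinetic calcium responses during the agonist phase mark hits, with TRH as control.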
# An asterisk follows results filed as active; / = no result given. An excerpt weighted towards active compounds, which were near 4.6% of everything screened. Unless noted, no stated cut-off is given here; in the data, active means activation above about 30%; inactive means the rest.
SMILES,D1 antag,TRHR enhancer,D1 ag,D1 PAM,TRHR ag
Cc1ccc(-n2c(C)cc(/C=C3\SC(=O)NC3=O)c2C)cc1,-36*,-2,10,-6,-1
CCC1(c2ccc(F)cc2)NC(=O)N(CC(=O)Nc2ccccc2C)C1=O (stereo unspecified),-6,3,23,-9,3
CNC(=S)N(CCO)Cc1cc2cc3c(cc2[nH]c1=O)OCCO3,14,10,3,-1,0
CCCn1c(SCC(=O)c2ccc3c(c2)OCCO3)nnc1-c1ccco1,-36*,4,4,3,0
CC1(C)CC(=O)c2cc(-c3nc(-c4ccccc4)cs3)c(=O)[nH]c2C1,11,-3,0,2,2
Cc1nc2ccccc2c(N)c1C(=O)/C=C/c1ccccc1,-32*,-7,25,-6,1
CCc1nc2ccc(C(=O)Nc3cccc(C(C)=O)c3)cc2nc1CC,7,1,0,5,-1
COc1cccc(NC(=O)COc2ccc(C(=S)N3CCN(C)CC3)cc2OC)c1,-31*,0,8,-1,1
CC1CCN(CCCCOc2ccc(C(=O)c3ccccc3)cc2)CC1,-14,-1,21,-9,1
CC(NC(=O)COC(=O)/C=C/c1ccc2c(c1)OCO2)c1ccccc1 (stereo unspecified),-5,3,1,-3,0
O=C(COC(=O)COc1ccc(Cl)cc1Br)NCc1cccs1,-32*,12,0,-9,0
O=S(=O)(Nc1nc2ccccc2nc1Nc1ccc2c(c1)OCO2)c1ccccc1,6,14,6,4,2
CC(=O)NS(=O)(=O)c1ccc(NC(=O)c2cccc(S(=O)(=O)N3CCc4ccccc43)c2)cc1,9,5,3,-2,0
CCOc1cc(CNCCc2ccc(S(N)(=O)=O)cc2)ccc1OCc1ccccc1,-45*,11,35*,-8,4
CCOc1ccccc1NC(=O)CCc1c(C)nn(-c2ccc(N3CCOCC3)nn2)c1C,-68*,1,0,-9,0
CC1CCN(C(=O)c2cc(-c3cccc(Cl)c3)on2)CC1,3,-1,-1,1,-1
COCCN=C1N[C@@H](c2ccccc2)C(C(=O)OC)=C(C)N1Cc1ccccc1,-4,25,2,-3,1
COc1c(NC(C)=O)c2ccccc2c2ccccc12,1,38*,-1,-5,0
CC(C)(C)N=C1NN=C(c2ccc(Cl)cc2)CS1,-40*,6,0,-11,0
COc1ccc(CNC(=O)Cc2c(C)c3cc4c(C)coc4c(C)c3oc2=O)cc1,-1,-1,5,6,0
Cc1ccc(C2(C)NC(=O)N(CC(=O)c3ccc4c(c3)OCCO4)C2=O)cc1 (stereo unspecified),-43*,-2,9,-4,1
CCN(CC)C(=O)Cn1c(=O)n(-c2ccc(C)c(C)c2)c(=O)c2c(C)c(C(=O)N(CC)CC)sc21,7,10,1,6,0
COc1ccc(C(=O)c2cn(Cc3ccccc3F)c3cc4c(cc3c2=O)OCCO4)cc1OC,-2,-5,0,-2,0
O=C(CCc1nc2ccccc2c(=O)[nH]1)NCc1ccccn1,-30*,0,1,-15,0
COc1cc(NC(=O)c2ccc(F)cc2)ccc1NC(=O)c1cc2ccccc2o1,-33*,6,1,-9,0
SMILES,D1 antag,TRHR enhancer,D1 ag,D1 PAM,TRHR ag
Cc1nc2cc3ccccc3cc2n1C,3,5,0,1,0
Cc1ccc(C2(CCNC(C)c3cccs3)CCOC(C(C)C)C2)cc1 (stereo unspecified),14,3,6,10,2
O=C(CNc1ccccc1)N/N=C/c1cc([N+](=O)[O-])ccc1N1CCCC1,-31*,-16,2,-9,-1
CCc1ccc(NC(=O)CSc2nc(N)c(NC(=O)c3ccc(F)c(F)c3)c(=O)[nH]2)cc1,-13,-5,4,1,0
O=C(Cc1ccccc1)NC1(O)C(=O)c2ccccc2C1=O,-35*,-21,1,-6,0
O=C(NCc1cn(-c2ccccc2)nc1-c1ccccc1)c1cccc([N+](=O)[O-])c1,-33*,-6,2,-10,0
CC1(C)CC(=O)C2=C(C1)OC(/N=C/N1CCCC1)=C(C#N)C2c1ccccc1 (stereo unspecified),-95*,-18,-1,-12,0
COc1cc(C2NC(=O)c3c(sc4c3CCN(C)C4)N2)ccc1OC(=O)c1ccccc1 (stereo unspecified),1,-6,38*,4,22
Cc1ccc(-c2nc3ccccc3n2C)o1,-15,-13,3,-12,1
O=C(COc1cccc(C(F)(F)F)c1)N1CCN(c2ccc(O)cc2)CC1,-4,-4,6,9,0
Cc1cc(O)c(NC(=O)c2cc([N+](=O)[O-])ccc2Cl)cc1C,-4,1,11,-3,-2
Cc1ccc(C)c(NC(=O)CSc2c3c(nc4ccc(Cl)cc24)CCCC3)c1,-3,-2,2,2,0
O=C1CN(S(=O)(=O)c2ccc3c(c2)OCCO3)CCN1S(=O)(=O)c1c(F)cccc1F,0,-3,8,5,-1
c1ccc(CNc2nc(N3CCN(Cc4ccccc4)CC3)nc3ccccc23)cc1,-35*,0,8,-14,0
CC1CCN(c2nn3c(=O)c(C(=O)NCCc4ccccc4)cnc3s2)CC1,-5,-5,1,-1,-1
CN1CCN(c2ccc(NC(=O)c3ccc(Oc4ccccc4)cc3)cc2)CC1,-58*,0,11,/,-1
O=C(NCCCN1CCCC1=O)c1cccc(NS(=O)(=O)c2ccc(Br)cc2)c1,-3,33*,1,2,0
COc1ccc(OCC(=O)N2CCC(c3nc4ccccc4s3)CC2)cc1,-11,-1,5,-1,0
CC(CCOS(N)(=O)=O)c1ccccc1 (stereo unspecified),6,-5,2,5,0
CCOc1ccccc1CNCc1cccn1-c1nnc(N2CCN(c3ccccc3)CC2)s1,-15,21,16,-3,-1
Cc1cccc(NS(=O)(=O)c2ccc(C(=O)NCC(c3ccccc3)N(C)C)cc2)c1C (stereo unspecified),1,-6,48*,-2,3
COc1ccc(/C(C)=N/N=C2/NC(=O)CC(C(=O)O)S2)cc1F (stereo unspecified),-31*,-16,1,-11,0
